This is part of a sample that, as a whole, favours compounds with a hit. Of some 83,000 tested, about 20% had one in any assay.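 Each cell line was grown in a 96-well plate and treated with one concentration of compound for 48 hours. Values below 10 were considered active.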 Values without a mark were called inactive. Calls of active or inactive are those of the source.
These molecules were tested on SF-268 CNS (assay: NCI-60 one-dose screen, 48 h (100 = growth as untreated, 0 = no growth, -100 = all killed)). Details: 10 µM unless noted.

For `COc1ccc2nc(-c3ccc(Cl)cc3)cc(-c3nnc(SCC(=O)Nc4ccc(/C(C)=N\O)cc4)o3)c2c1`, which growth is on record?
Its growth is 33.1%.

`C/C(=C\c1cnc(C)s1)[C@@H]1C[C@@H]2O[C@@H]2CCC[C@H](C)[C@H](O)[C@@H](C)C(=O)C(C)(C)[C@@H](O)CC(=O)O1` was tested. Which growth did it give?
The growth was 51.7%.

For `O=C(/C(=C\c1c(-c2ccccc2)[nH]c2ccccc12)S(=O)(=O)c1ccccc1)c1ccccc1`, which growth is on record?
The growth was 62.1%.

With `O=c1[nH]c(-c2cccc(F)c2)cc2cc(F)ccc12` as the molecule, how does the growth read?
Its growth is 68.4%.

With `O=C1CS/C(=N/c2nnc(-c3ccc(O)cc3)s2)N1` as the molecule, how does the growth read?
The growth was 108%.

How did the growth turn out when `C[C@H](Oc1cc(-c2cnn(C3CCNCC3)c2)cnc1N)c1c(Cl)ccc(F)c1Cl` was run?
Its growth is 59%.

For `COCCOCCOCc1n(Cc2ccc3ccccc3n2)c2ccccc2[n+]1Cc1ccc2ccccc2n1`, which growth is on record?
The growth was 22.7%.

How did the growth turn out when `CCOC(=O)c1cnn(-c2nc(-c3ccc(F)cc3)c(C#N)c(N3CCOCC3)n2)c1N` was run?
Its growth is 98.7%.

`CC(=O)c1c(OCC#N)ccc2c(C)cc(=O)oc12` was tested. Which growth did it give?
Its growth is 110%.

Which growth does the source give for `CN(CCC#N)C(=O)Nc1ccccc1` here?
The growth was 106%.

How did the growth turn out when `C#Cc1ccccc1NC(=O)c1sc2nc3c(cc2c1N)CCCCC3` was run?
Its growth is 104%.

For `COCCOC(=O)COc1ccc(OC)cc1`, which growth is on record?
Its growth is 102%.

For `C#C[C@@]1(O)[C@@H](CO)O[C@@H](n2cnc3c(-c4ccccc4)ncnc32)[C@@H]1O`, which growth is on record?
The growth was 99%.

For `COc1cc(NCC(=O)Nc2cc(Nc3ccc(C)cc3)ncn2)c(Cl)c(OC)c1Cl`, which growth is on record?
Its growth is 88.6%.

`COc1ccc2oc(=O)cc(-c3c(C#N)c(N)n4nc(N)c(C#N)c4c3C#N)c2c1` was tested. Which growth did it give?
The growth was 89.9%.

Which growth does the source give for `O=C1NC(SCc2ccc(F)cc2)=N/C1=C/c1cccc(OCc2ccc(Cl)cc2)c1` here?
The growth was 74.3%.

For `COc1ccc(Nc2nc(SCC(C)C)nc(-c3ccc(F)cc3)c2C#N)cc1`, which growth is on record?
The growth was 74.9%.

`COC(=O)/C=C1\SC(=Nc2ccc(F)cc2)N(CCc2c[nH]c3ccccc23)C1=O` was tested. Which growth did it give?
The growth was 104%.

Which growth does the source give for `Nc1c(C(=O)Nc2ccccc2)sc2nc3c(cc12)CN(C(=O)OCc1ccccc1)CC3` here?
Its growth is 62.2%.

For `COc1ccc(C2=NN(c3ccc(S(N)(=O)=O)cc3)C(c3ccc(Cl)cc3)C2)c(O)c1` (centres undefined), which growth is on record?
The growth was 83.8%.

Which growth does the source give for `COc1ccc(C(C)c2cc(OC)c(OC)c(OC)c2)cc1` (centres undefined) here?
Its growth is 37.5%.

For `COc1ccc(-n2nc(C(=O)NCC(=O)O)nc2-c2ccccc2)cc1`, which growth is on record?
The growth was 99.3%.

With `CCOC(=O)C1=C(C)n2nc(CC#N)c(C#N)c2NC1c1ccc(Cl)cc1` (centres undefined) as the molecule, how does the growth read?
The growth was 87.3%.

Which growth does the source give for `Nc1c(C(=O)Nc2ccccn2)sc2nc3c(cc12)CCCC3` here?
The growth was 62.4%.

`CCN1CCC[C@H]1c1cc(O)c2c(c1OC)C[C@H]1C[C@H]3[C@H](N)C(=O)C(C(N)=O)=C(O)[C@@]3(O)C(=O)C1=C2O` was tested. Which growth did it give?
The growth was 2.64% (active).

For `Cc1cc(O)cc(O)c1N=NC1=NCCS1`, which growth is on record?
The growth was 94.6%.

`COC(=O)c1cncc(C(=O)Nc2ccc(-n3cnc4ccccc43)cc2)c1` was tested. Which growth did it give?
Its growth is 91.9%.

With `CNc1cccc2c1C(=O)c1cccc(N)c1C2=O` as the molecule, how does the growth read?
Its growth is 56.1%.

Which growth does the source give for `O=S(=O)(Nc1nccs1)c1ccc(Nc2nc(-c3ccncc3)cs2)cc1` here?
The growth was 107%.

`CN1C(=O)c2cc(Cl)nc3c(NC(=O)c4cccc(Cl)c4)c(Cl)c(NC(=O)c4cccc(Cl)c4)c1c23` was tested. Which growth did it give?
Its growth is 3.08% (active).

Which growth does the source give for `O=C(O)COc1ccc2c(=O)c3sc4c(=O)c5ccccc5c(=O)c4c3c(=O)c2c1` here?
The growth was 44.7%.

`O=C(Nc1nc(-c2ccccc2)cs1)c1cc(-c2ccc(Br)cc2)nc2ccccc12` was tested. Which growth did it give?
Its growth is 53.8%.

How did the growth turn out when `Cc1cc(Nc2nc(SCc3ccc(C(=O)Nc4ccc(F)cc4N)cc3)nn3cccc23)n[nH]1` was run?
Its growth is 28.2%.

Which growth does the source give for `O=C1NCc2ccc3c(-c4cccc(Cl)c4)c[nH]c3c21` here?
The growth was 52.6%.

With `O=C(CN1N=C(c2ccc(F)cc2)CCC1=O)Nc1nccs1` as the molecule, how does the growth read?
Its growth is 99.9%.

`O=C1Nc2ccc(Cl)cc2/C1=N/c1nc(-c2ccc(F)cc2)cs1` was tested. Which growth did it give?
The growth was 46%.

Which growth does the source give for `OCCNc1nc(NCCO)nc(Nc2ccc(C3=NN(c4cc(Cl)cc(Cl)c4)C(c4ccc(Cl)cc4)C3)cc2)n1` (centres undefined) here?
Its growth is 19.1%.

What follows are molecules tested on SF-295 CNS in the same assay as above. Details: 10 µM unless noted.

How did the growth turn out when `COc1ccc2nc(-c3ccc(Cl)cc3)cc(-c3nnc(SCC(=O)Nc4ccc(/C(C)=N\O)cc4)o3)c2c1` was run?
The growth was 43%.

How did the growth turn out when `C/C(=C\c1cnc(C)s1)[C@@H]1C[C@@H]2O[C@@H]2CCC[C@H](C)[C@H](O)[C@@H](C)C(=O)C(C)(C)[C@@H](O)CC(=O)O1` was run?
Its growth is 7.05% (active).

With `O=C(/C(=C\c1c(-c2ccccc2)[nH]c2ccccc12)S(=O)(=O)c1ccccc1)c1ccccc1` as the molecule, how does the growth read?
The growth was -6.63% (active).

With `O=c1[nH]c(-c2cccc(F)c2)cc2cc(F)ccc12` as the molecule, how does the growth read?
Its growth is 8.3% (active).

`O=C1CS/C(=N/c2nnc(-c3ccc(O)cc3)s2)N1` was tested. Which growth did it give?
The growth was 93.9%.

Which growth does the source give for `C[C@H](Oc1cc(-c2cnn(C3CCNCC3)c2)cnc1N)c1c(Cl)ccc(F)c1Cl` here?
Its growth is 49.7%.

`COCCOCCOCc1n(Cc2ccc3ccccc3n2)c2ccccc2[n+]1Cc1ccc2ccccc2n1` was tested. Which growth did it give?
Its growth is 52.3%.

Which growth does the source give for `CCOC(=O)c1cnn(-c2nc(-c3ccc(F)cc3)c(C#N)c(N3CCOCC3)n2)c1N` here?
The growth was 101%.

For `CC(=O)c1c(OCC#N)ccc2c(C)cc(=O)oc12`, which growth is on record?
The growth was 125%.

`CN(CCC#N)C(=O)Nc1ccccc1` was tested. Which growth did it give?
The growth was 109%.

Which growth does the source give for `C#Cc1ccccc1NC(=O)c1sc2nc3c(cc2c1N)CCCCC3` here?
Its growth is 113%.

Which growth does the source give for `COCCOC(=O)COc1ccc(OC)cc1` here?
The growth was 99.5%.

With `C#C[C@@]1(O)[C@@H](CO)O[C@@H](n2cnc3c(-c4ccccc4)ncnc32)[C@@H]1O` as the molecule, how does the growth read?
Its growth is 97.7%.

`COc1cc(NCC(=O)Nc2cc(Nc3ccc(C)cc3)ncn2)c(Cl)c(OC)c1Cl` was tested. Which growth did it give?
Its growth is 82.8%.

With `COc1ccc2oc(=O)cc(-c3c(C#N)c(N)n4nc(N)c(C#N)c4c3C#N)c2c1` as the molecule, how does the growth read?
The growth was 103%.

How did the growth turn out when `O=C1NC(SCc2ccc(F)cc2)=N/C1=C/c1cccc(OCc2ccc(Cl)cc2)c1` was run?
The growth was -33.6% (active).

`COc1ccc(Nc2nc(SCC(C)C)nc(-c3ccc(F)cc3)c2C#N)cc1` was tested. Which growth did it give?
Its growth is 40.6%.

With `COC(=O)/C=C1\SC(=Nc2ccc(F)cc2)N(CCc2c[nH]c3ccccc23)C1=O` as the molecule, how does the growth read?
Its growth is 97.7%.

With `Nc1c(C(=O)Nc2ccccc2)sc2nc3c(cc12)CN(C(=O)OCc1ccccc1)CC3` as the molecule, how does the growth read?
The growth was 40.7%.

Which growth does the source give for `COc1ccc(C2=NN(c3ccc(S(N)(=O)=O)cc3)C(c3ccc(Cl)cc3)C2)c(O)c1` (centres undefined) here?
Its growth is 46.3%.

`COc1ccc(C(C)c2cc(OC)c(OC)c(OC)c2)cc1` (centres undefined) was tested. Which growth did it give?
The growth was 15.6%.

Which growth does the source give for `COc1ccc(-n2nc(C(=O)NCC(=O)O)nc2-c2ccccc2)cc1` here?
Its growth is 107%.

`CCOC(=O)C1=C(C)n2nc(CC#N)c(C#N)c2NC1c1ccc(Cl)cc1` (centres undefined) was tested. Which growth did it give?
Its growth is 102%.

`Nc1c(C(=O)Nc2ccccn2)sc2nc3c(cc12)CCCC3` was tested. Which growth did it give?
The growth was 34%.

How did the growth turn out when `CCN1CCC[C@H]1c1cc(O)c2c(c1OC)C[C@H]1C[C@H]3[C@H](N)C(=O)C(C(N)=O)=C(O)[C@@]3(O)C(=O)C1=C2O` was run?
The growth was 0.93% (active).

With `Cc1cc(O)cc(O)c1N=NC1=NCCS1` as the molecule, how does the growth read?
The growth was 101%.

`COC(=O)c1cncc(C(=O)Nc2ccc(-n3cnc4ccccc43)cc2)c1` was tested. Which growth did it give?
The growth was 100%.

For `CNc1cccc2c1C(=O)c1cccc(N)c1C2=O`, which growth is on record?
The growth was 88.5%.

Which growth does the source give for `O=S(=O)(Nc1nccs1)c1ccc(Nc2nc(-c3ccncc3)cs2)cc1` here?
The growth was 120%.

How did the growth turn out when `CN1C(=O)c2cc(Cl)nc3c(NC(=O)c4cccc(Cl)c4)c(Cl)c(NC(=O)c4cccc(Cl)c4)c1c23` was run?
The growth was 88.1%.

Which growth does the source give for `O=C(O)COc1ccc2c(=O)c3sc4c(=O)c5ccccc5c(=O)c4c3c(=O)c2c1` here?
The growth was -97% (active).

`O=C(Nc1nc(-c2ccccc2)cs1)c1cc(-c2ccc(Br)cc2)nc2ccccc12` was tested. Which growth did it give?
Its growth is 49.9%.

How did the growth turn out when `Cc1cc(Nc2nc(SCc3ccc(C(=O)Nc4ccc(F)cc4N)cc3)nn3cccc23)n[nH]1` was run?
Its growth is 18%.

How did the growth turn out when `O=C1NCc2ccc3c(-c4cccc(Cl)c4)c[nH]c3c21` was run?
Its growth is 7.18% (active).

With `O=C(CN1N=C(c2ccc(F)cc2)CCC1=O)Nc1nccs1` as the molecule, how does the growth read?
The growth was 97.3%.

How did the growth turn out when `O=C1Nc2ccc(Cl)cc2/C1=N/c1nc(-c2ccc(F)cc2)cs1` was run?
The growth was 39.6%.

Which growth does the source give for `OCCNc1nc(NCCO)nc(Nc2ccc(C3=NN(c4cc(Cl)cc(Cl)c4)C(c4ccc(Cl)cc4)C3)cc2)n1` (centres undefined) here?
The growth was -68.3% (active).

Source: PubChem BioAssay (NCI)
